The text below walks through data of PubChem BioAssay (NCATS).

Records with an inconclusive call do not appear. A number with no mark means an inactive call. Activity calls are given as the source filed them. Calls come from the whole dose curve; as a rule, active = well fitted inhibition curve with a large enough effect; inconclusive = small, poorly fitted or top-dose-only effect; inactive = no such curve, though single readings can be large or run the other way.
Potency is the fitted concentration of half-maximal effect.

This test can be described thus: BET inhibitor-based combinations targeting novel dependencies in MECOM-rearranged (r) AML: MV-4-11 cell line (AID 2202233). Note: nearly all actives have a fitted effect of over 45% in size. The note with it: MV-4-11 AML viability, CellTiter-Glo luminescence, 48 h; series mostly up to 46 µM; viability, % of control: at the top concentration. An excerpt: Ecotropic viral insertion site 1 (EVI1) is located on chromosome 3q26.2 as part of the MECOM (MDS and EVI1 complex) locus. Under normal hematopoiesis, EVI1 is a regulator of hematopoietic stem cell maintenance and self-renewal and EVI1 levels decrease as the cells differentiate. In approximately 5-10% of de novo acute myeloid leukemia (AML) EVI1 is aberrantly expressed, including Chromosomal inv(3)(q21;q26.2) or t(3;3)(q21;q26.2) alterations (MECOM-r) that account for about 50% of AML with EVI1 overexpression 31. AMLs with high levels of EVI1 have a poor prognosis and an overall survival time averaging between 10-14 months. EVI1 overexpression confers resistance in leukemia cells, highlighting the need to develop new targeted therapies for EVI1 overexpressing AMLs. Here, we performed an unbiased chemical drug screening by evaluating the single agent activity of a collection of 2,480 oncology-focused, approved and investigational drugs (NCATS Mechanism Interrogation Plates, MIPE v5.0) against a panel of seven AML cell lines. These included four MECOM-r cell-lines (AML-191, AML-194, UCSD-AML1 and HNT-34) and three non-MECOM-r AMLs (MV4-11, OCI-AML3 and SET-2). Exploiting the mechanistic redundancy built in the library, we identified target-level sensitivities in MECOM-r AML cells and relative activity as compared to other AML subtypes.
A collection of 2480 mechanistically annotated dugs (MIPE v5.0) was used to screen four 3q26.2 rearranged AML cell lines and three non-3q26.2 rearranged AML cell lines. This library purposely exploits redundancy by including multiple inhibitors of key onco-targets, while simultaneously encompassing mechanistic diversity, targeting more than 800 distinct mechanisms of action. Briefly, cells were seeded in 5 uL of growth media using a Multidrop Combi dispenser into 1536 well white polystyrene tissue culture treated plates (Corning) at a density of 500cells/well. For each cell-line, for each of the 2480 drugs in MIPE v5.0 library, an 11-point dose curve was generated via a 1536 pin-tool. Plates were incubated for 48 hr at standard incubator conditions, covered by a stainless steel gasketed lid to prevent evaporation. Cell viability was determined by luminescence based, Cell Titer Glo assay (Promega). In detail, 3 uL of Cell Titer Glo were added to each well and plates were incubated at room temperature for 15 min with a stainless-steel lid in place. Luminescence readings were taken using a Viewlux (PerkinElmer) with a 2 s exposure time per plate. Compound dose-response curves were normalized to DMSO and empty well controls on each plate. Quantitative drug activity data from dose-response curves was determined utilizing area Under the Curve (AUC) and Z-transformed AUC (Z-AUC, a mean-centering transformation applied to each individual cell-line screened).
(Cellular ATP, detected with luciferase, serves as a proxy for viable cell number.)
As to `Cc1c(C(=O)NN2CCCCC2)nn(-c2ccc(Cl)cc2Cl)c1-c1ccc(Cl)cc1`, the Potency is 20.9 µM (active).
For `CCN(CC)CCCC(C)Nc1c2ccc(Cl)cc2nc2ccc(OC)cc12` (stereo not given), the Potency was 2.95 µM (active).
Turning to `CCCCCCCCCCCCCCCC(=O)O[C@H]1[C@@H](O)[C@@H](O)[C@@H]([C@H](NC(=O)[C@@H]2C[C@@H](CCC)CN2C)[C@H](C)Cl)O[C@@H]1SC`, the Potency was 16.6 µM (active).
Still for that read-out and setting: the result for `O=c1c(O)c(-c2ccc(O)cc2)oc2cc(O)cc(O)c12` reads 9.34 µM (active).
On to `CC1CCC(n2c3cnccc3c3cnc(Nc4ccc5c(n4)CCN(C(=O)CO)C5)nc32)CC1` (stereo not given), for which the Potency was 0.152 µM (active).
Turning to `Cc1cc(C(=O)Nc2cc(Oc3ccc4nc(NC(=O)C5CC5)cn4n3)ccc2C)n(C)n1`, the Potency was 14.8 µM (active).
With `CN(CCOc1ccc(NS(C)(=O)=O)cc1)CCc1ccc(NS(C)(=O)=O)cc1`, the “viability, % of control” value is 113%.
For `Cc1ccc(C(=O)Nc2ccc(S(=O)(=O)O)c3cc(S(=O)(=O)O)cc(S(=O)(=O)O)c23)cc1NC(=O)c1cccc(NC(=O)Nc2cccc(C(=O)Nc3cc(C(=O)Nc4ccc(S(=O)(=O)O)c5cc(S(=O)(=O)O)cc(S(=O)(=O)O)c45)ccc3C)c2)c1`, the “viability, % of control” value is 113% [at 15.6 µM].
Regarding `Cc1cc(-c2cc(OC(=O)c3ccccc3)ccc2Cl)cc2nnc(Nc3ccc(OCCN4CCCC4)cc3)nc12`, the “viability, % of control” value is 102% [at 15.6 µM].
For the compound `O=c1c(O)c(-c2ccc(O)cc2O)oc2cc(O)cc(O)c12`, the “viability, % of control” value was 91.8%.
The same measure, in the same setting: the result for `CNC(=O)c1c(-c2ccc(F)cc2)oc2cc(N(CCO)S(C)(=O)=O)c(C3CC3)cc12` reads 113%; that for `O=[N+]([O-])c1cn2c(n1)OC[C@@H](OCc1ccc(OC(F)(F)F)cc1)C2`, 96.2%.
Turning to `O=c1[nH]c(=O)n(C2CCCO2)cc1F` (stereo not given), the Potency was 20.9 µM (active).
For the compound `COc1cc(Nc2ncc3c(n2)-c2ccc(Cl)cc2C(c2c(F)cccc2OC)=NC3)ccc1C(=O)O`, the Potency was 0.0833 µM (active).
`CCCCCCCCCCCCc1ccc(S(=O)(=O)Nc2nncs2)cc1`: the “viability, % of control” value is 119%.
Turning to `Cc1ncc(NC(=O)c2ccc(CN3CCN(C)CC3)c(C(F)(F)F)c2)cc1Nc1nccc(-c2cccnc2)n1`, the Potency was 3.32 µM (active).
Take `Cc1cnc(C(=O)NCCc2ccc(S(=O)(=O)NC(=O)NC3CCCCC3)cc2)cn1`: the “viability, % of control” value is 97%.
For `OC[C@H]1O[C@@H](Oc2cc(O)cc(/C=C/c3ccc(O)cc3)c2)[C@H](O)[C@@H](O)[C@@H]1O`, the “viability, % of control” value is 116%.
Regarding `NCCCCCC(=O)O`, the “viability, % of control” value is 134%.
For `COc1cc2c(c(OC)c1OC)-c1ccc(OC)c(=O)cc1[C@@H](NC(C)=O)CC2`, the Potency was 0.0372 µM (active).
For `NC(=O)c1noc([C@H](CCCC2CCCCC2)CC(=O)NO)n1`, the Potency is 18.6 µM (active).
As for `CC(C)(O)CNc1nc(Nc2ccnc(C(F)(F)F)c2)nc(-c2cccc(C(F)(F)F)n2)n1`, the Potency is 20.9 µM (active).
For the compound `CN(C)c1cccc(-c2c3c(=O)n(-c4ccccc4Cl)[nH]c3cc(=O)n2C)c1`, the “viability, % of control” value was 120%.
Consider `OC[C@H]1OC(O)C[C@@H](O)[C@H]1O` (stereo not given in full), for which the “viability, % of control” value was 147%.
As to `c1cc(Nc2cc(C3CC3)[nH]n2)nc(Nc2ccc3nc[nH]c3c2)n1`, the Potency was 0.0525 µM (active).
As for `FC(F)c1nc2ccccc2n1-c1nc(N2CCOCC2)nc(N2CCOCC2)n1`, the Potency is 0.209 µM (active).
Same read-out and setting: with `Cc1c(NC(=O)c2cc3c(s2)CCCC3)cccc1-c1cn(C)c(=O)c(Nc2ccc(C3C(=O)N(C)CCN3C)cc2)n1` (stereo not given) the figure was 16.6 µM (active).
Turning to `Nc1nc2c(ncn2COCCO)c(=O)[nH]1`, the “viability, % of control” value is 112%.
On to `COc1ccc(N(C)c2nc(C)nc3ccccc23)cc1`, for which the Potency was 0.0105 µM (active).
In the case of `COc1cc(Nc2ncc(F)c(Nc3ccc4c(n3)NC(=O)C(C)(C)O4)n2)cc(OC)c1OC`, the Potency was 0.148 µM (active).
The same measure, in the same setting: the result for `CC(C)c1cc(C(C)C)c(CC(=O)NS(=O)(=O)Oc2c(C(C)C)cccc2C(C)C)c(C(C)C)c1` reads 5.25 µM (active).
In the case of `COc1cc2c(cc1OC)CN(CCc1ccc(NC(=O)c3cccc4c(=O)c5cccc(OC)c5[nH]c34)cc1)CC2`, the “viability, % of control” value was 98.6%.
Regarding `Cn1c(CNc2ccc(C(=N)N)cc2)nc2cc(C(=O)N(CCC(=O)O)c3ccccn3)ccc21`, the viability, % of control is 133% [at 0.315 µM].
The same measure, in the same setting: with `COc1ccc2nc3n[nH]c(C)c3c(NCCOCCO)c2c1` the figure was 156%.
Turning to `O=C(O)[C@H](CC(=O)N1C[C@H]2CCCC[C@H]2C1)Cc1ccccc1`, the “viability, % of control” value is 107%.
`CN[C@@H](C)[C@H]1[C@H](O)C[C@@]2(C)[C@@H]3CC[C@H]4C(C)(C)[C@@H](NC)CC[C@@]45C[C@@]35CC[C@]12C`: the viability, % of control was 115% [at 8.46 µM].
With `S=c1nc[nH]c2nc[nH]c12`, the Potency is 0.417 µM (active).
As to `CC#CCn1c(N2CCC[C@@H](N)C2)nc2c1c(=O)n(Cc1nc(C)c3ccccc3n1)c(=O)n2C`, the “viability, % of control” value was 109%.
Take `CCOC(=O)C1=C[C@@H](OC(CC)CC)[C@H](NC(C)=O)[C@@H](N)C1`: the “viability, % of control” value was 122%.
In the case of `CC(=O)O[C@H]1C[C@@H]2CC[C@@H]3[C@H](CC[C@@]4(C)[C@H]3C[C@H]([N+]3(C)CCCCC3)[C@@H]4OC(C)=O)[C@@]2(C)C[C@@H]1N1CCCCC1`, the “viability, % of control” value is 112%.
